# PubChem BioAssay AID488890 (Southern Research Specialized Biocontainment Screening …, 2010)
# Screen size: about 320,000 compounds; about 1,300 (0.41%) were called active. Inconclusive results (about 3%) are left out. How the calls were made is not given here. These entries were drawn from the full list. Results with a measured potency or affinity are listed apart.
# Experiment: growth inhibition of non-replicating M. tuberculosis (AID 488890);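 further: plate controls were DMSO cells for no effect and high antibiotic wells for full effect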
# Settings: Mycobacterium tuberculosis non-replicating, at 25 µM, stronger effect = higher value
row,SMILES,inhibition
1,Clc1ccc2nc(CSc3ncn[nH]3)cn2c1,-31.7%
2,O=[N+]([O-])c1ccc2nc(SCc3cn4cccnc4n3)[nH]c2c1,-20.2%
3,c1ccc2[nH]c(SCc3cn4ccccc4n3)nc2c1,-0.59%
4,NC(=O)CSc1nc2ccc([N+](=O)[O-])cc2[nH]1,3.31%
5,CCC(CO)NCc1sccc1C (configuration not stated),-5.31%
6,Cc1cccc(C(=O)NC(=S)Nc2ccc(S(=O)(=O)N3CCN(C)CC3)cc2)c1,52.2%
7,O=[N+]([O-])c1cc(/C=N\Nc2ccccn2)ccc1Cl,-14.6%
8,O=C(N/N=C/c1cc(Cl)cc([N+](=O)[O-])c1O)c1cc(-c2ccccn2)nc2ccccc12,4.78%
9,COc1cc(/C=N/Nc2nc3ccccc3s2)cc([N+](=O)[O-])c1O,22%
10,Cc1c(O)ccc(/C=N/Nc2ncccc2[N+](=O)[O-])c1O,-1.95%
11,Cc1cc(C(=O)N/N=C/c2cc(Cl)cc([N+](=O)[O-])c2O)c2ccccc2n1,54.6%
12,COc1cccc(/C=N/Nc2ncccc2[N+](=O)[O-])c1OC,1.4%
13,CN(C(=O)COC(=O)c1ccccc1SCC(=O)N1CCCC1)C1CCS(=O)(=O)C1 (configuration not stated),-9.96%
14,Cc1ccccc1CCNC(=O)C1CC(O)CN1C(=O)Nc1ccccc1 (configuration not stated),-7.09%
15,O=S(=O)(NCc1ccccc1F)c1cccc(S(=O)(=O)N2CCOCC2)c1,-6.99%
16,O=C(NC(=S)Nc1ccc(Cl)cn1)c1cc([N+](=O)[O-])ccc1N1CCOCC1,5.35%
17,Cc1ccc(S(=O)(=O)N2CCN(C(=O)c3ccccc3)CC2)cc1,9.38%
18,COc1ccc(CCNC(=O)C(=O)c2c(C)[nH]c3ccccc23)cc1,12%
19,NC(=O)NCCC1=CCCCC1,-8.64%
20,O=C(NCCc1ccccc1)c1ccc(Br)o1,73.4%
21,COc1ccc(C(=O)NCCC2=CCCCC2)cc1,71.4%
22,O=C(NCCC1=CCCCC1)c1ccc(Cl)cc1,76.5%
23,CCN(CC)C(=O)c1cccc(NC(=O)c2cc(-c3ccccn3)nc3ccccc23)c1,57%

row,SMILES,inhibition
1,Cc1nnc2sc(SCC(=O)Nc3ccc(Br)cc3)nn2c1=O,-4.78%
2,CCOc1ccccc1C(=O)NC1CC2CCCC(C1)N2C1CC1 (configuration not stated),0.26%
3,CCOc1ccc(S(=O)(=O)N2CCOCC2)cc1NC(=O)CN1C(=O)NC(C)(c2ccccc2)C1=O (configuration not stated),6.19%
4,Nc1ncnc(Sc2ccccc2)c1[N+](=O)[O-],67.8%
5,Cc1nc(Sc2ccccc2)c(C#N)c(C)c1[N+](=O)[O-],16.8%
6,C#CCN(CC=C)C(=O)c1ccc(OC2CCN(S(=O)(=O)N(C)C)CC2)cc1,-9.64%
7,Cc1ccnc(NC(=O)C2COc3ccccc3O2)c1 (configuration not stated),2.12%
8,Cc1cccc(NC(=O)C2COc3ccccc3O2)n1 (configuration not stated),75.7%
9,O=C(Nc1ccncc1)C1COc2ccccc2O1 (configuration not stated),29.1%
10,O=C(C1COc2ccccc2O1)N1CCCC1 (configuration not stated),70.2%
11,O=C(CCC1COc2ccccc2O1)Nc1ccc(Cl)cn1 (configuration not stated),79.7%
12,CC1CCCN(C(=O)C2COc3ccccc3O2)C1 (configuration not stated),57.7%
13,O=C(COC(=O)C1COc2ccccc2O1)Nc1cccc(Cl)c1 (configuration not stated),6.42%
14,O=C(Nc1ccccn1)C1COc2ccccc2O1 (configuration not stated),77%
15,CCOC(=O)CNC(=O)CN1CCC(c2nc3ccccc3[nH]2)CC1,-5.38%
16,COc1ccc(N/C=C/C(=O)c2ccc(Oc3ncccn3)cc2)cc1,-0.22%
17,C/C(CC(=O)NC1CCCCC1)=N\NC(=O)Cc1ccc(-c2ccccc2)cc1,9.13%
18,O=C(C1=C[C@@H](c2ccccc2)C[C@@H](OCc2ccc(CO)cc2)O1)N1CCN(Cc2ccc3c(c2)OCO3)CC1,38.2%
19,O=C(CNC(=O)Cc1ccccc1)NCC(=O)OCc1ccc(C(=O)c2ccccc2)cc1,4.67%
20,COc1ccc(-n2nc(C(=O)NCC(=O)NCc3cccc(F)c3)c3ccccc3c2=O)cc1Cl,-7.9%
21,O=S(=O)(c1ccc2nc(COc3ccccc3)[nH]c2c1)N1CCOCC1,-3.8%
22,CC(C)(C)C(=O)CN1C2=NCCCN2c2ccccc21,12.1%
23,CCOc1ccc(N(CC(=O)NCc2ccccc2)S(=O)(=O)c2ccc(C)cc2)cc1,0.73%

row,SMILES,inhibition
1,CCN(CC1COc2ccccc2O1)C(=S)NC1CC2CCC1C2 (configuration not stated),0.66%
2,CC1CCCC(NC(=O)C2COc3ccccc3O2)C1C (configuration not stated),17.1%
3,COC(=O)c1ccccc1NC(=O)C1COc2ccccc2O1 (configuration not stated),59.7%
4,COC(=O)c1ccc(C)c(NC(=O)C2COc3ccccc3O2)c1 (configuration not stated),57.8%
5,Cc1[nH]c2ccccc2c1C(=O)C(C)OC(=O)c1ccccc1NCCO (configuration not stated),17.8%
6,CCCCN(Cc1ccco1)S(=O)(=O)c1csc(C(N)=O)c1,38.5%
7,CSc1ccccc1C(=O)N(C)C(c1ccccc1)c1ccccc1,13.8%
8,CCNc1nc(NC(C)C)nc(SCCOc2ccc(C)cc2)n1,6.84%
9,C=CCc1cc(Cl)ccc1OCCn1ccnc1,31.9%
10,Cc1cc(OCCCn2ccnc2)cc(C)c1Cl,-6.72%
11,Cc1ccc(OCCCn2ccnc2)cc1C,70.8%
12,Clc1ccc(SCCn2ccnc2)cc1,71.2%
13,Cc1cc(C)cc(OCCCn2ccnc2)c1,76%
14,Cc1cc(OCCCn2ccnc2)ccc1[N+](=O)[O-],39.3%
15,Clc1ccc(SCCCCn2cncn2)cc1,26.1%
16,C=CCc1cc(C)ccc1OCCCn1ccnc1,26.9%
17,CS(=O)(=O)N1CCC(C(=O)NCCN2CCN(Cc3ccccc3)CC2)CC1,-1.43%
18,Cc1ccc(-c2csc(N3CCC[C@@H]3C(=O)NCCn3c(C(F)(F)F)nc4ccccc43)n2)cc1,42.9%
19,C[C@@H](NC(=O)c1nc[nH]c1C(=O)N[C@H](C)c1ccccc1)c1ccccc1,66%
20,O=C(O)c1ccc2c(=O)n3cc(C(=O)c4ccccc4O)cc(Cl)c3nc2c1,-0.88%
21,Fc1ccc2c(c1)C(c1ccncc1)=NNC(c1ccc(Br)cc1)=N2,21.1%
22,O=C(N/N=C/c1ccc2cccnc2c1)c1ccco1,14.9%
23,COc1ccc(CCNS(=O)(=O)c2c(N)n(C)c(=O)n(C)c2=O)cc1OC,3.12%

row,SMILES,inhibition
1,CCOc1ccc(C(=O)Nc2cc(S(=O)(=O)Nc3ccccc3Cl)ccc2N2CCOCC2)cc1,4.51%
2,CS(=O)(=O)N(CC(=O)NCC1CCCO1)c1cc(Cl)cc(Cl)c1 (configuration not stated),-12.1%
3,Clc1ccc(OCCn2ccnc2)c2ccccc12,17.9%
4,Cc1ccc(OCCCn2ccnc2)c(Br)c1,27.2%
5,Clc1ccccc1OCCCn1ccnc1,-0.75%
6,Clc1cc(Br)ccc1OCCn1ccnc1,40%
7,O=C(CCNC(=O)C1CCN(S(=O)(=O)c2ccccc2)CC1)NCCc1ccc(Cl)cc1,1.82%
8,CN1CCN(C(=O)C2CCCN(S(=O)(=O)c3ccc(Br)cc3)C2)CC1 (configuration not stated),8.61%
9,COc1ccc(CCn2c(N3CCN(Cc4ccccc4)CC3)nc3c2c(=O)[nH]c(=O)n3C)cc1,15.1%
10,CC1(c2nnc(-c3ccc(Cl)cc3)o2)CC(c2ccc(Cl)cc2)=NO1 (configuration not stated),36.6%
11,CC1(c2nnc(-c3cccc(Cl)c3)o2)CC(c2ccc(F)cc2)=NO1 (configuration not stated),70.9%
12,CC1(c2nnc(-c3ccc(Cl)cc3)o2)CC(c2cccc(Cl)c2)=NO1 (configuration not stated),79.6%
13,CC1(c2nnc(-c3ccccc3)o2)CC(c2ccccc2)=NO1 (configuration not stated),79.5%
14,Cc1ccc(OCCn2ccnc2)c(C)c1,6.35%
15,CCOc1cc(/C=C2\CCn3c2nc2cc(Cl)ccc2c3=O)ccc1O,9%
16,CN(c1ccccc1)S(=O)(=O)c1cc(Cl)ccc1Cl,28.7%
17,CCOc1cc(NC(=O)c2ccccc2OC)c(OCC)cc1NC(=O)c1ccccc1,8.11%
18,C/C(=N\NC(=O)c1ccccc1)c1ccc2c(c1)OCO2,35.4%
19,C/C(=N\NC(=O)c1ccc2c(c1)OCO2)c1ccc2c(c1)OCO2,41.2%
20,O=C(CCSc1ccccc1)NCc1cccnc1,-1.43%
21,Cc1cc(C)cc(N2C(=O)NC(=O)/C(=C\C=C\c3ccco3)C2=O)c1,2.52%
22,O=C1NC(=O)N(c2ccccc2)C(=O)/C1=C/C=C/c1ccco1,-12.6%
23,CN1C(=O)/C(=C/C=C/c2ccco2)C(=O)NC1=S,-21.1%

row,SMILES,inhibition
1,Cc1ccc(N2C(=O)NC(=O)/C(=C\C=C\c3ccco3)C2=O)cc1,18.7%
2,O=C1NC(=O)N(Cc2ccc(F)cc2)C(=O)/C1=C\C=C\c1ccco1,75.2%
3,Cc1ccc(N2C(=O)NC(=O)/C(=C\C=C\c3ccco3)C2=O)cc1C,13%
4,COc1ccc(NC(=O)CCNS(=O)(=O)c2ccccc2F)cc1S(N)(=O)=O,-0.54%
5,Cc1ccccc1C1c2[nH]c3ccccc3c2CCN1C(=O)c1ccc(=O)n(C)n1 (configuration not stated),10.8%
6,CCOC(=O)c1c(C)c(C)n(Cc2ccc(OC)c(OC)c2)c1C,16.5%
7,Cc1cc(C(=O)COc2ccccc2C(N)=O)c(C)n1C,4.7%
8,Cc1cc(C(=O)COc2ccccc2C(N)=O)c(C)n1CC1CCCO1 (configuration not stated),-26.6%
9,CCN(CC(=O)NC(=O)NCc1ccco1)Cc1nc2ccccc2c(=O)[nH]1,12.9%
10,COCCNC(=O)Cc1c(C)c2c(cc(C)c3c(C(C)(C)C)coc32)oc1=O,26.6%
11,O=C(CCc1nnc2n(Cc3ccc(F)cc3)c(=O)c3ccccc3n12)N1CCN(c2ccccn2)CC1,-3.25%
12,O=C(Nc1ccc(Cl)cc1)OCCn1nnnc1C(c1ccccc1)N1CCOCC1 (configuration not stated),4.68%
13,Cc1ccc(NC(=O)c2ccc([N+](=O)[O-])s2)cc1S(=O)(=O)N1CCOCC1,43.2%
14,CCN1CCN(c2ccc(S(=O)(=O)N3CCCCC3)cc2NC(=O)c2ccccc2)CC1,-11.8%
15,Cc1ccc(C(=O)Nc2cccc(S(=O)(=O)N3CCCC3)c2)o1,-4.97%
16,NS(=O)(=O)c1ccc(NC(=O)c2ccc(S(=O)(=O)N3CCOCC3)o2)cc1,1.05%
17,O=C(Nc1ccc(S(=O)(=O)N2CCOCC2)cc1)c1ccc(Br)o1,-0.17%
18,COc1ccc(S(=O)(=O)N2CCCCC2)cc1NC(=O)c1ccc([N+](=O)[O-])o1,1.5%
19,O=C(Nc1cc(S(=O)(=O)N2CCOCC2)ccc1N1CCOCC1)c1ccc([N+](=O)[O-])s1,50.4%
20,O=C(Nc1ccc(S(=O)(=O)N2CCOCC2)cc1)c1ccc(Cl)s1,5.17%
